Records with an inconclusive call do not appear. Entries that show only a call come without a potency. The source made the active and inactive calls. The call rests on the fitted dose curve.
Potency means the concentration at half of the fitted maximal effect.

A short description of this assay: Cytotoxicity counterscreen for inhibitors of SARS-CoV-2 cell entry (AID 1645845). Further: nearly all actives have a fitted effect of over 50% in size. Conditions: cell viability (SARS-CoV-2 entry assay cells); series mostly up to 57.1 µM. A digest of the protocol:
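ATP-content luminescence (ATPLite 1step, 15 min RT) read after 48 h compound exposure of Expi293F cells stably expressing human ACE2; normalized to cells-only wells and media-only wells.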
(In general: The purpose of a counterscreen is to sort out artefacts and off-target activity.)
As to `C[N+](C)(CCOc1ccccc1)Cc1cccs1`, the Potency entry was “inactive”. The same measure, in the same setting: the result for `NCCCCCC(=O)O` reads “inactive”; that for `CC[N+](CC)(CCNC(=O)C(=O)NCC[N+](CC)(CC)Cc1ccccc1Cl)Cc1ccccc1Cl`, “inactive”. Still for that read-out and setting: the result for `CCOC(=O)c1ccccc1O` reads “inactive”; that for `CCCCCCCN(CC)CCCC(O)c1ccc(NS(C)(=O)=O)cc1` (stereo not drawn), “inactive”. The same measure, in the same setting: the result for `CC12CCC(CC1)C(C)(C)O2` reads “inactive”. Take `CNC(=O)c1c(I)c(NC(C)=O)c(I)c(C(=O)O)c1I`: the Potency entry was “inactive”. Turning to `CN(C)c1ccc2nc3ccc(=[N+](C)C)cc-3sc2c1`, the Potency is 7.08 µM (active). On the same count and under the same terms, the result for `CCC[C@@]1(CCc2ccccc2)CC(O)=C([C@H](CC)c2cccc(NS(=O)(=O)c3ccc(C(F)(F)F)cn3)c2)C(=O)O1` reads “inactive”; that for `CN(c1nccc(=O)[nH]1)C1CCN(c2nc3ccccc3n2Cc2ccc(F)cc2)CC1`, “inactive”. On to `NC[C@H]1O[C@H](O[C@H]2[C@H](O)[C@@H](O[C@H]3O[C@H](CO)[C@@H](O)[C@H](N)[C@H]3O)[C@H](N)C[C@@H]2N)[C@H](O)[C@@H](O)[C@@H]1O`, for which the outcome was “inactive [at 5.25 µM]”.

Regarding `CN(C)CCc1c[nH]c2ccc(Cn3cncn3)cc12`, the Potency entry was “inactive”. As to `COC(=O)c1cccnc1`, the Potency entry is “inactive”. The same measure, in the same setting: in the case of `COCCCOc1ccnc(CS(=O)c2nc3ccccc3[nH]2)c1C` (stereo not drawn) it was “inactive”. Turning to `CO/N=C(/C(=O)N[C@@H]1C(=O)N2C(C(=O)[O-])=C(C[n+]3ccn4ncccc43)CS[C@H]12)c1nsc(N)n1`, the Potency result was “inactive”. On to `O=c1[nH]c(=O)n([C@H]2C[C@H](O)[C@@H](CO)O2)cc1Br`, for which the Potency result was “inactive”. With `COC(=O)c1cc(Cl)ccc1NS(=O)(=O)C(F)(F)F`, the Potency entry was “inactive”.

Regarding `COc1ccnc(CS(=O)c2nc3ccc(OC(F)F)cc3[nH]2)c1OC` (stereo not drawn), the Potency result was “inactive”.

As to `CC(C)(C)NCC(O)COc1cccc2c1C[C@H](O)[C@H](O)C2` (stereo partly drawn), the Potency result was “inactive”. For the compound `O=C(O)COc1nn(Cc2ccccc2)c2ccccc12`, the Potency result is “inactive”. Same read-out and setting: the result for `NC(=O)NC(=O)Cc1ccccc1` reads “inactive”; that for `COc1cc(C(=O)NS(=O)(=O)c2ccccc2C)ccc1Cc1cn(C)c2ccc(NC(=O)OC3CCCC3)cc12`, “inactive”. As for `Nc1nc(Cl)nc2c1ncn2[C@H]1C[C@H](O)[C@@H](CO)O1`, the Potency result is “inactive”. Turning to `CCS(=O)(=O)CCn1c([N+](=O)[O-])cnc1C`, the Potency result was “inactive”. Turning to `NC(CO)(CO)CO`, the Potency result is “inactive”. The same measure, in the same setting: in the case of `COCC(=O)Nc1c(I)c(C(=O)NCC(O)CO)c(I)c(C(=O)N(C)CC(O)CO)c1I` (stereo not drawn) it was “inactive”; in that of `CC(C)C[C@H](CN)CC(=O)O`, “inactive”; in that of `CN1C(C(=O)Nc2ccccn2)=C(O)c2sccc2S1(=O)=O`, “inactive”. On the same count and under the same terms, the result for `CCOC(=O)O[C@]1(C(=O)OCCl)CC[C@H]2[C@@H]3CCC4=CC(=O)C=C[C@]4(C)[C@H]3[C@@H](O)C[C@@]21C` reads “inactive”; that for `Cc1nnc(SCC2=C(C(=O)O)N3C(=O)[C@@H](NC(=O)Cn4cnnn4)[C@H]3SC2)s1`, “inactive”; that for `O=C(O)c1cc(=O)[nH]c(=O)[nH]1`, “inactive”. On the same count and under the same terms, the result for `CCC(C(=O)NC(=O)NC(C)=O)c1ccccc1` (stereo not drawn) reads “inactive”; that for `CC(C)(C)NCC(O)COc1ccccc1OCC1CCCO1` (stereo not drawn), “inactive”.

In the case of `NCCNCCNCCN`, the Potency entry is “inactive”. Same read-out and setting: in the case of `C#C[C@]1(O)CC[C@H]2[C@@H]3CCC4=CC(=O)CC[C@@H]4[C@H]3CC[C@@]21CC` it was “inactive”; in that of `Nc1ccn([C@@H]2CS[C@H](CO)O2)c(=O)n1`, “inactive”; in that of `CC(=O)NC[C@H]1CN(c2ccc(N3CCOCC3)c(F)c2)C(=O)O1`, “inactive”. The same measure, in the same setting: the result for `Cc1ncc(CO)c(CO)c1O` reads “inactive”.

Values taken from PubChem BioAssay (NCATS).
